Assay results: PubChem BioAssay (NCATS)
Results filed as inconclusive are left out. The source made the active and inactive calls. Unless noted, calls come from the whole dose curve; as a rule, active = well fitted curve in the direction sought with a large enough effect; inconclusive = small, poorly fitted or top-dose-only effect, or another doubt; inactive = no such curve, though single readings can be large; an effect the other way counts as inactive or inconclusive.

What was measured:
[1] = target: Rap guanine nucleotide exchange factor 3 (Homo sapiens) (UniProt O95398); assay: Confirmatory qHTS for antagonist of cAMP-regulated guanine nucleotide exchange factor 3 (EPAC1) (AID 1645880); settings: EPAC1 Rap1B-BODIPY-GDP exchange, fluorescence; activity, negative = inhibition: at 115 µM (top of the series); note: nearly all actives have a fitted effect of over 55% in size; note: potency is the fitted concentration of half-maximal effect;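 for activity, negative = inhibition: plate controls were DMSO only for no effect and full effect of the ATA control for full effect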
Outline: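 Released BODIPY-GDP fluoresces less than Rap1-bound BODIPY-GDP; the signal is followed at 480/540 nm at 5-min intervals over 30 min, after 5 min at room temperature. Reactions contain 100 nM EPAC1, 250 nM RAP1B-BODIPY-GDP and 50 uM GDP; results are normalized to ATA and DMSO.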

[2] = target: Rap guanine nucleotide exchange factor 3 (Homo sapiens) (UniProt O95398); assay: Confirmatory qHTS for agonist of cAMP-regulated guanine nucleotide exchange factor 3 (EPAC1) (AID 1645881);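 note: EPAC1 catalysed release of BODIPY-GDP from Rap1B seen as fluorescence loss; 100% = effect of cAMP agonist control; nearly all actives have a fitted effect of over 75% in size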
[3] = target: Rap guanine nucleotide exchange factor 4 (Homo sapiens) (UniProt Q8WZA2); assay: Confirmatory qHTS for agonist of cAMP-regulated guanine nucleotide exchange factor 4 (EPAC2) (AID 1645884);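 note: nucleotide exchange releases bodipy-GDP from Rap1 and this lowers its fluorescence; % is set by controls: 0 for no effect and ±100 for the full control effect; nearly all actives have a fitted effect of over 65% in size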
[4] = target: Rap guanine nucleotide exchange factor 4 (Homo sapiens) (UniProt Q8WZA2); assay: Confirmatory qHTS for antagonist of cAMP-regulated guanine nucleotide exchange factor 4 (EPAC2) (AID 1645885); note: % is set by controls: 0 for no effect and ±100 for the full control effect; nearly all actives have a fitted effect of over 25% in size
[5] = target: Rap guanine nucleotide exchange factor 3 (Homo sapiens) (UniProt O95398); assay: Counterscreen qHTS for antagonist of cAMP-regulated guanine nucleotide exchange factor 3 (EPAC1) (AID 1645888); note: % of control where 0% means no effect
Outline: (§1)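 Measured: fluorescence of BODIPY-GDP bound to Rap1B, which falls as exchange proceeds. Conditions include 50 uM competing GDP, 5 and 30 min reads, and a later cAMP challenge for antagonist detection.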

[6] = target: Rap guanine nucleotide exchange factor 3 (Homo sapiens) (UniProt O95398); assay: Counterscreen qHTS for agonist of cAMP-regulated guanine nucleotide exchange factor 3 (EPAC1) (AID 1645889); note: % of control where 0% means no effect; nearly all actives have a fitted effect of over 40% in size
Outline: as §1

[7] = AP1 Signaling Pathway (AID 357; active = well fitted curve in either direction with a large enough effect, not every such curve was filed as active;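 note: ME-180 reporter cells stimulated with EGF at its EC50 level; % is set by controls: 0 for no effect and ±100 for the full control effect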); settings: ME-180 (cervical carcinoma) AP-1-bla reporter, EGF-induced, beta-lactamase ratio, 5 h; at 7.69 µM (top of the series) unless noted
Outline: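 In this screen, ME-180 cells in Opti-MEM with 0.5% dialyzed FBS received EC50 EGF and compound titrations for 5 h. AP-1 reporter beta-lactamase was detected via CCF4 ratio, giving AC50 for positive and negative modulators.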

[8] = NFAT Signaling Pathway (AID 444; active = well fitted curve in either direction with a large enough effect, not every such curve was filed as active;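 note: carbachol stimulus at about its EC50 of 1 µM final; % is set by controls: 0 for no effect and ±100 for the full control effect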); settings: Jurkat NFAT-bla M1, carbachol, beta-lactamase ratio, 5 h; at 7.69 µM (top of the series) unless noted
Outline: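 Jurkat cells carrying an NFAT-driven β-lactamase reporter and co-transfected muscarinic M1 receptor were treated with compound plus carbachol (1 uM final, an EC50 level) for 5 h at 37 °C. CCF4 loading followed for 1 h at RT; 460/530 nm ratio gave %activity.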

[9] = target: Glucocorticoid receptor (Homo sapiens) (UniProt P04150); assay: GR-GFP Redistribution (AID 450;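 active = compounds whose dose series gives a full or clear partial fitted curve of increased nuclear translocation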; note: potency is the fitted concentration of half-maximal effect); settings: U2OS GR-GFP nuclear translocation, laser cytometry, 2 h
[10] = target: Lysosomal acid glucosylceramidase (Homo sapiens) (UniProt P04062); assay: Glucocerebrosidase-p2 (AID 348; in the data active = potency below about 10 µM; note: potency is the fitted concentration of half-maximal effect); settings: purified GBA, blue fluorogenic substrate, 40 min
Outline: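 Normal human glucocerebrosidase (0.2 nM) with blue fluorogenic substrate (80 uM final) in citrate/phosphate pH 5.9 with 10mM sodium taurocholate, 0.01% tween-20; 40 min RT, NaOH/glycine stop; fluorescence Ex 365/Em 440; AC50 from a titration from 0.6 nM upwards.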

[11] = target: Cytochrome P450 1A2 (Homo sapiens) (UniProt P05177); assay: p450-cyp1a2 (AID 410; calls by dose curve; note: potency is the fitted concentration of half-maximal effect)
Outline: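 Luminescent demethylation readout: Luciferin-ME (100uM, equal to Km) turned over by 20nM CYP1A2 for 60 min at room temperature after NADPH regeneration addition, following 10 min compound preincubation. Normalization used 57 uM furafylline as full inhibition.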

[12] = Stat Signaling Pathway (AID 446; active = well fitted curve in either direction with a large enough effect, not every such curve was filed as active;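 note: ME-180 cervical cancer cells given 40 pM IL-6 alongside compound; SIE-controlled beta-lactamase reporter measured as 460/530 nm FRET emission ratio; % is set by controls: 0 for no effect and ±100 for the full control effect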)
Outline: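 Compound effects on IL-6-induced STAT reporter activity were measured in ME-180 cells. After overnight culture, cells were co-treated with 40 pM IL-6 for 5 hrs before beta-lactamase substrate loading at room temperature.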

[13] = target: Glucocorticoid receptor (Homo sapiens) (UniProt P04150); assay: GR-EFC Redistribution (AID 451; calls by dose curve; note: potency is the fitted concentration of half-maximal effect); settings: CHO-K1 GR-EFC translocation, beta-gal luminescence, 2 h
Outline: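 CHO-K1 cells stably expressing nuclear-localized β-gal enzyme acceptor and GR fused C-terminally to the enzyme donor fragment; ligand-driven nuclear translocation restores β-gal by complementation. Compounds titrated up to 46 uM final, 2 h at 37 °C; luminescence read.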

[14] = target: Mitogen-activated protein kinase 10 (Mus musculus) (UniProt Q61831); assay: JNK3 AlphaScreen Assay (AID 530; active = well fitted curve in either direction with a large enough effect, not every such curve was filed as active;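 note: kinase came from lysate of stimulated human HepG2 cells; signal reports phosphorylation of biotinylated GST-cJun 1-79 at Ser73 with 10 µM ATP; % is set by controls: 0 for no effect and ±100 for the full control effect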)
Outline: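 Phosphorylation of biotinylated GST-cJun(1-79) at Ser73 is measured by AlphaScreen proximity luminescence. Enzyme is JNK3 in HepG2 lysates activated with interleukin-1beta and tumor necrosis factor alpha; ATP is 10 uM final.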

[15] = target: 3',5'-cyclic-AMP phosphodiesterase 4B (Homo sapiens) (UniProt Q07343); assay: qHTS Assay for Inhibitors of PDE-IV (AID 607; active = well fitted activation curve with a large enough effect in the main read-out, with a control signal flat, not every such curve was filed as active; note: % of control where 0% means no effect)
Outline: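 ACTOne HEK293 cells carry a modified cAMP-gated CNG channel and express endogenous PDE4; plated 1000 cells/well, compounds up to 22.9 uM final. Membrane-potential dye fluorescence (ex 535/em 590) was read; parental cells received 10 uM forskolin + 100 uM RO 20-1724.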

[16] = target: Cytochrome P450 2C9 (Homo sapiens) (UniProt P11712); assay: qHTS Assay for Inhibitors and Substrates of Cytochrome P450 2C9 (AID 883); note: potency is the fitted concentration of half-maximal effect; nearly all actives have a fitted effect of over 60% in size
Outline: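 CYP2C9 deoxyluciferin hydroxylation, 37C, 60 min with NADPH regeneration; 10nM enzyme, 100uM Luciferin-H (KM). Glo detection reagent stopped reaction; luminescence normalized to sulphaphenazole (57uM) full inhibition.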

[17] = target: Cytochrome P450 3A4 (Homo sapiens) (UniProt P08684); assay: qHTS Assay for Activators of Cytochrome P450 3A4 (AID 885); note: nearly all actives have a fitted effect of over 65% in size
Outline: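 CYP3A4 activity: Luciferin-PPXE O-dealkylation, 25uM substrate, 200mM KPO4, RT throughout. Read-out is luciferase luminescence; higher values reflect activation.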

Sequence of Rap guanine nucleotide exchange factor 4 (Homo sapiens) (Q8WZA2 whole entry, looked up): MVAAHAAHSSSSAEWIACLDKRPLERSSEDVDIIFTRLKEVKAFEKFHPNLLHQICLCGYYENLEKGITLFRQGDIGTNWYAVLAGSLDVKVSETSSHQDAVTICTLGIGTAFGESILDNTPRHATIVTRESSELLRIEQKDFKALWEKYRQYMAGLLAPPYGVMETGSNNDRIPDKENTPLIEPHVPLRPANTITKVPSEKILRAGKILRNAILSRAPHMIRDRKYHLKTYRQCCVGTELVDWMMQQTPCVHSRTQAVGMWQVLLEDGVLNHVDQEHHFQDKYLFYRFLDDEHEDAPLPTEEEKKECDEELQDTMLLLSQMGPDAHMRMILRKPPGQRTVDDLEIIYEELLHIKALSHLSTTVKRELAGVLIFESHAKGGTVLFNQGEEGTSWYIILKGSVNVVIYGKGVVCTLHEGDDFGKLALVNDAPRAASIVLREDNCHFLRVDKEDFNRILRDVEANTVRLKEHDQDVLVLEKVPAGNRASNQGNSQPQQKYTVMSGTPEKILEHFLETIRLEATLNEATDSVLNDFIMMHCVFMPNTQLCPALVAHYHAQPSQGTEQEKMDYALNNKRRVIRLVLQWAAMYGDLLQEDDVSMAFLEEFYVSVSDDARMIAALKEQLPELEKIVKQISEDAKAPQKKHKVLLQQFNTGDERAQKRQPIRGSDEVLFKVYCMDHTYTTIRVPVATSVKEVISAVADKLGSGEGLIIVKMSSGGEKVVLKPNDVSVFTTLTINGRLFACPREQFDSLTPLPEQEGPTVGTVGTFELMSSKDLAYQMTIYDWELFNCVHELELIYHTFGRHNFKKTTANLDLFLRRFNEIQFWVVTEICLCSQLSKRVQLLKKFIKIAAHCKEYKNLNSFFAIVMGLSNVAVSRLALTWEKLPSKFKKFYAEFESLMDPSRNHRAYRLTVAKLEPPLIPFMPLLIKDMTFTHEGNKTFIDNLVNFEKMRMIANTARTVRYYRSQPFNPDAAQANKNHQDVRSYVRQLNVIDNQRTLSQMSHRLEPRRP
Sequence of Rap guanine nucleotide exchange factor 3 (Homo sapiens) (O95398 whole entry, looked up): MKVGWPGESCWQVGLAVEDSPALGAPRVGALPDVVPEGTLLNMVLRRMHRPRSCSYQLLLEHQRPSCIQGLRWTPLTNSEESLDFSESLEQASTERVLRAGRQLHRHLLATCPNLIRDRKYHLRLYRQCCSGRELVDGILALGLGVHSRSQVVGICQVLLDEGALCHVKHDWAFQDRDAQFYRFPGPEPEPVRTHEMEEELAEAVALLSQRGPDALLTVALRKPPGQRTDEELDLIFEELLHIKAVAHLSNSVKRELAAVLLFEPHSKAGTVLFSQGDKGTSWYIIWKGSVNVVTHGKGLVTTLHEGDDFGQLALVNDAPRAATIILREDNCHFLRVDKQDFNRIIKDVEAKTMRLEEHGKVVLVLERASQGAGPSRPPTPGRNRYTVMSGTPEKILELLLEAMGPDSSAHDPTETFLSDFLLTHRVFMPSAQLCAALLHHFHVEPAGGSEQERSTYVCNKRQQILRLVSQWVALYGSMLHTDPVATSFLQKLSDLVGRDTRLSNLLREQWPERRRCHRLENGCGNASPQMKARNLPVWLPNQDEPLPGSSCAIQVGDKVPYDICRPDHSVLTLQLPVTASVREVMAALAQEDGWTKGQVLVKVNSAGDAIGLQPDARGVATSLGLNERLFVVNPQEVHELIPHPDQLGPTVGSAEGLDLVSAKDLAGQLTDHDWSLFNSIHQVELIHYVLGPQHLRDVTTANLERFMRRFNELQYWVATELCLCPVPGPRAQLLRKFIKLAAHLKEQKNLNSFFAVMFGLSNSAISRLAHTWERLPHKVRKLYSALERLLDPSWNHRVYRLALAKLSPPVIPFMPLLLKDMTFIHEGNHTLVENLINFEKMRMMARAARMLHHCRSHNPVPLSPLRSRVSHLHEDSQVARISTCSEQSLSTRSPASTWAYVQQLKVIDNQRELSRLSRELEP
Sequence of Glucocorticoid receptor (Homo sapiens) (P04150 whole entry, looked up, the tested form may be a part): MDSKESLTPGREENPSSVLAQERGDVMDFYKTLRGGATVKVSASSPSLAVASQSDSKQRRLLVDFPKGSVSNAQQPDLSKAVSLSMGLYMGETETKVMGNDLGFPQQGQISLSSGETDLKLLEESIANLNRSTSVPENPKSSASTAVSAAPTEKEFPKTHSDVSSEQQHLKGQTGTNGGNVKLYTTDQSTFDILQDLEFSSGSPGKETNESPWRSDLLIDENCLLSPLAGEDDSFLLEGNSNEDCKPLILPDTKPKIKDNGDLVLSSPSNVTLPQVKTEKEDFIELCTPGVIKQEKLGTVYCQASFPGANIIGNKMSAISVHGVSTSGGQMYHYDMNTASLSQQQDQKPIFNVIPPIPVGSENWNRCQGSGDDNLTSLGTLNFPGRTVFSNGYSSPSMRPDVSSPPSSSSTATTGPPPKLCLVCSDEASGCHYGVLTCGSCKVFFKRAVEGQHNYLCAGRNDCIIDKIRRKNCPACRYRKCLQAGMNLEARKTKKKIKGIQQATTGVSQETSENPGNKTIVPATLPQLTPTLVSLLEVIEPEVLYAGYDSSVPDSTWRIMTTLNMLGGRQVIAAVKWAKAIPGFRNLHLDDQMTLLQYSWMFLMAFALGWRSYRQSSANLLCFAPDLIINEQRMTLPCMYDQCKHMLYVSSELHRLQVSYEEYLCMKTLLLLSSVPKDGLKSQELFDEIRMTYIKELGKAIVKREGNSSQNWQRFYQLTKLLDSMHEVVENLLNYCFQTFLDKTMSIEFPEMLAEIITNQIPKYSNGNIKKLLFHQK
Sequence of Cytochrome P450 2C9 (Homo sapiens) (P11712 whole entry, looked up): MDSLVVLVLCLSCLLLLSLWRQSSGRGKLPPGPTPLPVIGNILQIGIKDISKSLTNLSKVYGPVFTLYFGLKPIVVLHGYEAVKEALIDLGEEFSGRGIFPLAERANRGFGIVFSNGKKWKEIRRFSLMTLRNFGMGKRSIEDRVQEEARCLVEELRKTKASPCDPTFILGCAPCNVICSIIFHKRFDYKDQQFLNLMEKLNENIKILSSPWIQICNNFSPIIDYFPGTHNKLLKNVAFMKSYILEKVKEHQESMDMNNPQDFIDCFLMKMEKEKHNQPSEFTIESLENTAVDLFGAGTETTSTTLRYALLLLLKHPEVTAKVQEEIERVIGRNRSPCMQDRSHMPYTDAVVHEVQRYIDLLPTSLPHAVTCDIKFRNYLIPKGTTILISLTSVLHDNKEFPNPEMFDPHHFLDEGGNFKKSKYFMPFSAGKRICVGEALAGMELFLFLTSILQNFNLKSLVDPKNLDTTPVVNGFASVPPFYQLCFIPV
Sequence of Cytochrome P450 3A4 (Homo sapiens) (P08684 whole entry, looked up): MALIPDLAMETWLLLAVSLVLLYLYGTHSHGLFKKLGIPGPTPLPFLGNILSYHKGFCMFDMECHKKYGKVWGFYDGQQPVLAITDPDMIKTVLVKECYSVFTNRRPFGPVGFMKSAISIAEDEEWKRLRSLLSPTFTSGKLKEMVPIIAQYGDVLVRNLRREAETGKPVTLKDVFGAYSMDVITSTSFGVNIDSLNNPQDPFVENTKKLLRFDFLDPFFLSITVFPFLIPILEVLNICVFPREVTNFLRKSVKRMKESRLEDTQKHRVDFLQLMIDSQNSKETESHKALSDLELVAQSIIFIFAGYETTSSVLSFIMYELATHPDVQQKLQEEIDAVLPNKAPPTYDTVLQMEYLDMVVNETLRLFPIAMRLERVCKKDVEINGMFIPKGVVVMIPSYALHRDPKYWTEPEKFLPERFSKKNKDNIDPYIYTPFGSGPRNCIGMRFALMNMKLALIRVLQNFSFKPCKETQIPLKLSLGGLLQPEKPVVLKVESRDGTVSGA
Sequence of Cytochrome P450 1A2 (Homo sapiens) (P05177 whole entry, looked up): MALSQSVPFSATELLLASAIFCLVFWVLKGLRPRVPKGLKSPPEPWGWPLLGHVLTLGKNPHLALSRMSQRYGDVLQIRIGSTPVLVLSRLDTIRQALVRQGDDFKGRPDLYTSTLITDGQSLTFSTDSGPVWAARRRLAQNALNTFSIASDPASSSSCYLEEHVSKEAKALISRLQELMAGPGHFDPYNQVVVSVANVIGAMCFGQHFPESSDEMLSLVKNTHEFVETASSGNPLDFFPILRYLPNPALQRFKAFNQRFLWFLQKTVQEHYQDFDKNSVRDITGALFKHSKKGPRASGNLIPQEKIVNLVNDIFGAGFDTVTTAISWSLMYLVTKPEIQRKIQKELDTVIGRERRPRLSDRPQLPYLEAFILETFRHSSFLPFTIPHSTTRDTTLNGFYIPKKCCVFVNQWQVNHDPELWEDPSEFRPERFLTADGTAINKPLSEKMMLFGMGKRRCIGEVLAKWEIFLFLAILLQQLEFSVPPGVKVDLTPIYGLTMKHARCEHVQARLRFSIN
Sequence of Lysosomal acid glucosylceramidase (Homo sapiens) (P04062 whole entry, looked up): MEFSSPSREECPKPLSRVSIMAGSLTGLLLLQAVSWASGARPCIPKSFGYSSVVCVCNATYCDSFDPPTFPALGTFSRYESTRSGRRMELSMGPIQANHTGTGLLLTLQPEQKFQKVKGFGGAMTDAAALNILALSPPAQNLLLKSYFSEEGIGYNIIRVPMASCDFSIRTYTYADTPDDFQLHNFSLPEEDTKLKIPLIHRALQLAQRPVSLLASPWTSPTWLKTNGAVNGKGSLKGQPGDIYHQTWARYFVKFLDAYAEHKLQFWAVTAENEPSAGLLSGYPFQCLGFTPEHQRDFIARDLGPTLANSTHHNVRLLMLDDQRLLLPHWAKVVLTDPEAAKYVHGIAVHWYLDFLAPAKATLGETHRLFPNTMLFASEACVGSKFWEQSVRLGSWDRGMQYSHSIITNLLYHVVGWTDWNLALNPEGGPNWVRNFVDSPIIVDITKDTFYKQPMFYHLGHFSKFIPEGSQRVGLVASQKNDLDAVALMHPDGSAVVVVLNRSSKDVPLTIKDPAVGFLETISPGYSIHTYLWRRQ

Cn1cc([C@]2(O)C(=O)Nc3c(F)cccc32)c2ccccc21
inactive: Potency [1] | Potency [2] | Potency [3] | Potency [4] | Potency [5] | Potency [6]

O=c1[nH][nH]c(-c2ccccc2O)c1C(C[N+](=O)[O-])c1ccc(Cl)cc1Cl (stereo not given)
inactive: Potency [1] | Potency [2] | Potency [3] | Potency [4] | Potency [5] | Potency [6]

Fc1ccc(-c2ccc3nccn3c2)cc1Cl
inactive: Potency [1] | Potency [2] | activation [3] 2.32% [at 17.1 µM, percent relative to cAMP agonist control] | Potency [4] | activity change, negative = inhibition [5] -1.11% [at 30.8 µM] | activation [6] 10.1% [at 30.8 µM]

CCN(CC(=O)Nc1ccc(OC)cc1)C(=O)Cc1cccs1
active: Potency [1] 67.5 µM
inactive: Potency [2] | Potency [3] | Potency [4] | Potency [5] | Potency [6]

Cc1ccc(SCc2nnc(N)s2)cc1
inactive: activity change, negative = inhibition [7] 14.2% [at 17.2 µM] | activity change, negative = inhibition [8] -2.66% [at 17.2 µM] | Potency [9] > 20.6 µM | Potency [1] | Potency [2] | activation [3] 8.48% [at 17.1 µM, percent relative to cAMP agonist control] | Potency [4] | activity change, negative = inhibition [5] 3.94% [at 30.8 µM] | activation [6] 7.74% [at 30.8 µM]

COc1cccc(CN(C)CC(=O)Nc2c(C)cccc2C(C)C)c1
inactive: Potency [1] | Potency [2] | activation [3] 9.26% [at 17.1 µM, percent relative to cAMP agonist control] | Potency [4] | activity change, negative = inhibition [5] -8.13% [at 30.8 µM] | activation [6] 14.6% [at 30.8 µM]

c1ccc(NN(Cc2cnccn2)c2ccccc2)cc1
active: Potency [11] 2 µM | Potency [16] 3.16 µM
inactive: Potency [10] > 11.4 µM | activity change, negative = inhibition [7] -14% | activity change, negative = inhibition [8] -17.6% | outcome [12] | Potency [13] > 9.22 µM | activity change, negative = inhibition [14] 3.55% [at 11.4 µM] | Potency [15] | activity change, positive = activation [17] -52.2% [at 11.4 µM] | Potency [1] | Potency [2] | Potency [3] | Potency [4] | Potency [5] | Potency [6]
